Screening results: PubChem BioAssay, several laboratories
In the library only some 3.8% were active in any assay of this set; here they are far more common.
KLK7 zymogen act = proKLK7 (human) activation, primary screen. 370,000 compounds, 0.9% hits. purified proKLK7, EDANS-DABCYL substrate fluorescence; 100% is mature enzyme control, 0% vehicle. activation, % at 7 µM. AID 652039. P49862;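 active = activation above the mean of all tested compounds plus 3 SD, computed per campaign excluding outliers beyond control limits, cut at about 13% in these data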
Target sequence (P49862 whole entry, looked up): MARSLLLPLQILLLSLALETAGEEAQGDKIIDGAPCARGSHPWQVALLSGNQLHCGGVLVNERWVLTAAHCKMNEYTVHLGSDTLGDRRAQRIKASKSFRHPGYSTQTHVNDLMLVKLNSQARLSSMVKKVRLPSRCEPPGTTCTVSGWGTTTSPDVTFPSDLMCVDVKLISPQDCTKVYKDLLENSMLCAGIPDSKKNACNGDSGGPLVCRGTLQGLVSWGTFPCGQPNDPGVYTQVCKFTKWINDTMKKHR
ADAM10 inh = inhibitors of human ADAM10; 370,000 compounds, 0.62% hits; inhibition, % at 7 µM; recombinant ADAM10, EDANS/DABCYL FRET peptide cleavage, 3 h; AID 720582;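 active = inhibition above a per-campaign cutoff equal to the mean of compounds falling between control-based bounds plus 3 SD, cut at about 20% in these data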;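 also: 0% = DMSO wells while the 100% control is not disclosed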
rRNA inh HTS = selective bacterial rRNA inhibition in E. coli | E. coli WT GFP vs humanized-ribosome RFP mutants, fluorescence, 24 h; active compounds read low; DMSO median 0, no signal -100 | GFP signal change (wild-type ribosome), % (concentration not given with the values) | 350,000 compounds, 1.6% hits | AID 720706;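 active = significant combined selectivity score with lowered wild-type GFP, culture density cut under 30%, mutant RFP and density less affected; inactive = any of these conditions unmet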
ADAM17 inh = ADAM17 inhibition, QFRET primary screen; P78536; inhibition, % at 6.95 µM; recombinant ADAM17, EDANS/DABCYL FRET peptide cleavage; AID 720648; 370,000 compounds, 0.83% hits;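 active = inhibition above the mean of compounds lying between control limits plus 3 SD, set per campaign, cut at about 8.5% in these data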;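 also: 0% = DMSO-only wells as the low control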
FGF22 binding = binders of recombinant human FGF22 by thermal shift; activity (Tm shift, normalised), % at 9.99 µM; 340,000 compounds, 1.5% hits; AID 651658; Q9HCT0; SYPRO orange fluorescence; percent of sucrose octasulfate shift, DMSO zero;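 active = mean Tm shift, scaled 0 neutral to 100 positive control, at about 1.3% or above, every replicate too, limit read from the data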
Target sequence (Q9HCT0 whole entry, looked up): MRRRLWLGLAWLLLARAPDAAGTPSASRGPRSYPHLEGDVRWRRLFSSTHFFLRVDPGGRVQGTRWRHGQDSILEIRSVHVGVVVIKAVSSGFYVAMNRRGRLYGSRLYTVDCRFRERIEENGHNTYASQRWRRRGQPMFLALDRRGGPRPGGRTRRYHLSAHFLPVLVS
KLK7 act conf = confirmation of human kallikrein-7 zymogen activators; AID 686949; purified proKLK7, EDANS-DABCYL substrate fluorescence; scaled: vehicle 0, mature enzyme 100; activation, % at 7 µM; 3,200 compounds, 68% hits; shares compounds with KLK7 zymogen act;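 active = activation, as change over the incubation, above the mean of all tested compounds plus 3 SD, cut at about 13% in these data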
EDANS interfere = optically interferes with EDANS-DABCYL signal, flagging KLK7 hits | shares compounds with KLK7 zymogen act | EDANS-DABCYL substrate fluorescence interference, no enzyme, 4 h; solvent 0%, active enzyme control 100% | activation, % at 7 µM | 3,200 compounds, 80% hits;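 active = activation above the all-compound mean plus 3 SD, ignoring values outside control-based bounds, cut at about 4.8% in these data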;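 also: value is the 4 h activation minus the activation read at time zero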
The depositor's hits bear a star.

Results for O=C(C[C@H]1CC[C@H](NC(=O)Nc2cccc(F)c2)[C@@H](CO)O1)NCC1CCCCC1 ?
rRNA inh HTS: 0; FGF22 binding: 0

How did c1ccc2c(-c3cnc4cccnn34)cncc2c1 do in these assays?
KLK7 zymogen act: 25*; ADAM10 inh: inactive; rRNA inh HTS: 4; ADAM17 inh: -199; FGF22 binding: 0; KLK7 act conf: 20*; EDANS interfere: 21*

How did O=C(C[C@@H]1CC[C@@H]2[C@H](COC[C@H](O)CN2S(=O)(=O)c2cccc(Cl)c2)O1)N1CCCCC1 do in these assays?
rRNA inh HTS: -1; FGF22 binding: 0

Results for c1cc2c3c(cccc3c1)C(N1CCCCCC1)=N2 ?
KLK7 zymogen act: 52*; ADAM10 inh: -162; ADAM17 inh: -40; KLK7 act conf: 7; EDANS interfere: 9.4*

How did CC1Nc2nc(N(C)C)[nH]c(=O)c2NC1C (stereo unspecified) do in these assays?
KLK7 zymogen act: 19*; ADAM10 inh: -471; rRNA inh HTS: 2; ADAM17 inh: -136; FGF22 binding: 1; KLK7 act conf: 12; EDANS interfere: 18*

How did COc1ccc(C2=NN(c3ccc(C(=O)O)cc3)C(c3ccc(OC)c(OC)c3)C2)cc1 (stereo unspecified) do in these assays?
KLK7 zymogen act: 67*; ADAM10 inh: inactive; rRNA inh HTS: -6; ADAM17 inh: inactive; FGF22 binding: -1; KLK7 act conf: 65*; EDANS interfere: 63*

Results for CN1C=CC(=CC=C2C=CC(=O)C=C2)C=C1 ?
KLK7 zymogen act: 50*; ADAM10 inh: -33; rRNA inh HTS: 12; ADAM17 inh: -17; FGF22 binding: 0; KLK7 act conf: 12; EDANS interfere: 14*

How did COc1ccc(NC(=O)N[C@H]2CC[C@@H](CC(=O)NCc3ccccn3)O[C@@H]2CO)cc1 do in these assays?
rRNA inh HTS: 2; FGF22 binding: 0

What do the screens show for `C[C@@H]1CN([C@@H](C)CO)C(=O)c2cc(C#Cc3cccnc3)cnc2O[C@H]1CN(C)C(=O)CC1CC1`?
rRNA inh HTS: 6; FGF22 binding: 0

How did OCCN(Cc1cccnc1)Cc1ccccn1 do in these assays?
KLK7 zymogen act: 1; ADAM10 inh: -18; rRNA inh HTS: 18; ADAM17 inh: 3; FGF22 binding: 0

What do the screens show for `Cc1cccc(N2C(=O)CC(N(O)c3ccccc3)C2=O)c1` (stereo unspecified)?
KLK7 zymogen act: 274*; ADAM10 inh: -2; ADAM17 inh: -7; KLK7 act conf: 349*; EDANS interfere: 366*

Results for O=Cc1cn(-c2ccccc2)nc1-c1cc2c(ccc3ccccc32)oc1=O ?
KLK7 zymogen act: -7; ADAM10 inh: -216; ADAM17 inh: -72

Results for CC(=NNc1nc2ccccc2o1)c1ncccn1 ?
KLK7 zymogen act: 1; ADAM10 inh: 0; rRNA inh HTS: -52; ADAM17 inh: 4; FGF22 binding: 0

What do the screens show for `C[C@]12c3[nH]c4cc(-c5ccco5)ccc4c3CCN1C(=O)[C@@H](CC(=O)NCCc1ccccn1)C[C@@H]2C(=O)N1CCOCC1`?
KLK7 zymogen act: 113*; ADAM10 inh: inactive; ADAM17 inh: -173; FGF22 binding: 0; KLK7 act conf: 52*; EDANS interfere: 68*

Results for CCCC#Cc1cnc2c(c1)C(=O)N([C@@H](C)CO)C[C@@H](C)[C@@H](CN(C)C(=O)c1ccc3c(c1)OCO3)O2 ?
rRNA inh HTS: 7; FGF22 binding: 0

What do the screens show for `O=C(C[C@@H]1C=C[C@@H](NS(=O)(=O)c2cccc(F)c2)[C@H](CO)O1)N1CCCCC1`?
rRNA inh HTS: -1; FGF22 binding: 0

Results for O=C1N[C@@H](Cc2ccccc2)COCc2cnnn2CC[C@H]1Cc1cccc(F)c1 ?
rRNA inh HTS: 5

How did O=C(Nc1nc2c(s1)CN(Cc1ccccc1)CC2)c1cccc(S(=O)(=O)N2CCc3ccccc32)c1 do in these assays?
KLK7 zymogen act: 640*; ADAM10 inh: -179; ADAM17 inh: -44; KLK7 act conf: 21*; EDANS interfere: 18*

What do the screens show for `CN1c2ccccc2-c2nc3ccccc3n2C1c1cccs1` (stereo unspecified)?
KLK7 zymogen act: 40*; ADAM10 inh: inactive; rRNA inh HTS: -22; ADAM17 inh: inactive; FGF22 binding: 1; KLK7 act conf: -12; EDANS interfere: -11

What do the screens show for `COCCn1c(=O)[nH]c(=O)c2c(C(F)(F)F)cc(-c3cccs3)nc21`?
KLK7 zymogen act: 31*; ADAM10 inh: inactive; ADAM17 inh: inactive; KLK7 act conf: -13; EDANS interfere: -34

Results for O=C1Nc2ccc(S(=O)(=O)NCCC3=CCCCC3)c3cccc1c23 ?
KLK7 zymogen act: 18*; ADAM10 inh: -335; ADAM17 inh: -113; KLK7 act conf: 12; EDANS interfere: 19*

What do the screens show for `COc1ccc(-c2cc3ccc(OCC(C)=O)cc3oc2=O)cc1`?
KLK7 zymogen act: 27*; ADAM10 inh: inactive; rRNA inh HTS: 4; ADAM17 inh: -435; FGF22 binding: 0; KLK7 act conf: -7; EDANS interfere: -4

Results for CCCc1cc(=O)oc2cc(C)cc(OCC(=O)N3CCC(C(=O)O)CC3)c12 ?
KLK7 zymogen act: 16*; ADAM10 inh: inactive; ADAM17 inh: -242; FGF22 binding: 0; KLK7 act conf: 13*; EDANS interfere: 16*

What do the screens show for `COc1ccc(C2CC(c3ccncc3)=NN2c2ccc(S(N)(=O)=O)cc2)cc1` (stereo unspecified)?
KLK7 zymogen act: 91*; ADAM10 inh: inactive; rRNA inh HTS: -10; ADAM17 inh: inactive; KLK7 act conf: -94; EDANS interfere: 8.8*

What do the screens show for `COc1cc(-c2nc3ccc(N4CCN(C)CC4)cc3[nH]2)cc(OC)c1OC`?
KLK7 zymogen act: 81*; ADAM10 inh: inactive; rRNA inh HTS: -5; ADAM17 inh: inactive; FGF22 binding: 1; KLK7 act conf: 64*; EDANS interfere: 70*
